# Screening results as filed in PubChem BioAssay.
# Rows were chosen to be rich in hits. Some 21% of all compounds tested hit in one or more screens of this group.
# DT40 TDP1 CPT: qHTS for Inhibitors of human tyrosyl-DNA phosphodiesterase 1 (TDP1): qHTS in cells in presence of CPT | chicken DT40 Tdp1-/-;hTDP1 cells + 20 nM CPT, ATP luminescence, 48 h | Potency, µM (highest dose often 46.2 µM), inactives show at the highest dose activity change, negative = growth inhibition, hits mostly inhibitors | hit rate 12% among 420,000 | AID 686979, 2013; also: potency is read from the fitted curve at half-maximal effect; % is scaled to controls: 0 for no effect and ±100 for the full control effect; nearly all actives have a fitted effect of over 55% in size
#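 Cell growth measured by CellTiter-Glo luminescence after a minimum 48 h, 37 C compound exposure with 20 nM CPT in Tdp1-knockout DT40 cells stably expressing hTDP1, seeded 400/well; qHTS titration format.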
# IL1B secr inh: qHTS for Inhibitors of Inflammasome Signaling: IL-1-beta AlphaLISA Primary Screen | THP-1 LPS/ATP IL-1B secretion, AlphaLISA, 16 h; stronger effect = lower value | activity change, % at 57.5 µM | hit rate 4.7% among 360,000 | AID 743279, 2014; in the data active = activity change below about -50%; inconclusive = mostly about -30% to -49%; also: % is scaled to controls: 0 for no effect and ±100 for the full control effect
#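 Secreted IL-1B measured by AlphaLISA bead assay after 16 h compound exposure of THP-1 cells; compounds (final up to 57.5 uM) added 1 h before LPS (250 ng/mL) and ATP (1.25 mM) stimulation; lower signal means less secretion.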
# ClpP mod: qHTS Assay for Activators of ClpP. ATP-dependent Clp protease proteolytic subunit (Bacillus subtilis (strain 168)), P80244. purified B. subtilis ClpP, FRET peptide cleavage, 20 min. Potency, µM (top dose mostly 57.5 µM), for the others: at the highest dose activity change, negative = active. hit rate 1.9% among 340,000; active = well fitted falling curve with a large enough effect; inconclusive = small, poorly fitted or top-dose-only effect; inactive = no such curve, though single readings can be large or run the other way; also: potency is read from the fitted curve at half-maximal effect; the source files actives as falling curves though it sought activators and does not explain the sign; nearly all actives have a fitted effect of over 65% in size
# Target sequence (P80244 whole entry, looked up): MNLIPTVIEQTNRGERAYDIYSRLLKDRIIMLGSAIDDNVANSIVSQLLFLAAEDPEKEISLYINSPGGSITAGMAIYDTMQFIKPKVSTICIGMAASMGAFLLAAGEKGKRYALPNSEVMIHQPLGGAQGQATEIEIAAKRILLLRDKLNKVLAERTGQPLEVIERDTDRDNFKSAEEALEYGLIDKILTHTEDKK
#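 ClpP 10 microg/mL final, pH 8 Tris/KCl buffer with BSA, glycerol, Tween-20; compound pinned in; FRET-FV substrate; RT 20 min; Ex320/Em430; ΔFRET vs ADEP 5.8 microM, DMSO, no enzyme.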
# D3 ag: qHTS of D3 Dopamine Receptor Agonist: qHTS; max activation, %; D3R DiscoveRx beta-arrestin cells, luminescence, 90 min; hit rate 0.58% among 410,000; in the data active = max activation above about 30%; also: 0% is about no effect
# Target sequence (P35462 whole entry, looked up): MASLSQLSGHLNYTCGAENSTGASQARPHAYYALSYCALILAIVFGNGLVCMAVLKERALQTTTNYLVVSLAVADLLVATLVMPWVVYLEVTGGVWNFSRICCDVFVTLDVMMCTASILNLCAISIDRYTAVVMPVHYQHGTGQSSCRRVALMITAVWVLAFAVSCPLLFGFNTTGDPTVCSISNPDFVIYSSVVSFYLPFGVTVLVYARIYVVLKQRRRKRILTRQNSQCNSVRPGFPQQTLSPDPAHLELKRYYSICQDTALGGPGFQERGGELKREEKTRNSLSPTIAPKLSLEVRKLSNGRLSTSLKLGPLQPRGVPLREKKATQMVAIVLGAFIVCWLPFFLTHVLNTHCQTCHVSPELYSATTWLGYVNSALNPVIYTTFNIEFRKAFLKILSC
#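 Agonist mode: compounds and dopamine controls were applied to plated cells for 90 min at 37 degrees C after an overnight attachment at 1500 cells/well. Luminescent read-out followed 30 - 60 minutes at room temperature with DiscoveRx detection reagent.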
# D3 antag: qHTS of D3 Dopamine Receptor Antagonist: qHTS; max response, negative = inhibition, %; D3R cells, DiscoveRx beta-arrestin luminescence, antagonist mode; stronger effect = lower value; D(3) dopamine receptor (Homo sapiens), P35462; hit rate 2.5% among 360,000; in the data active = max response below about -50%; inconclusive = no clear call, values can overlap the other calls; also: % is scaled to controls: 0 for no effect and ±100 for the full control effect
#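 Cells plated overnight at 1500 cells/well, then exposed to library compounds with dopamine controls for 90 minutes at 37 degrees C. DiscoveRx reagent added for 30–60 minutes at room temperature; luminescence read, quantitative HTS format.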
# DT40 TDP1 no CPT: qHTS for Inhibitors of human tyrosyl-DNA phosphodiesterase 1 (TDP1): qHTS in cells in absence of CPT; DT40 Tdp1-/- hTDP1 cells, no CPT, ATP luminescence, 48 h; hit rate 15% among 420,000; Potency, µM (titrated, usually from 46.2 µM), inactives show at the top dose activity change, negative = growth inhibition, actives largely listed as inhibitors; also: potency is read from the fitted curve at half-maximal effect; % is scaled to controls: 0 for no effect and ±100 for the full control effect; nearly all actives have a fitted effect of over 55% in size
#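 Stably hTDP1-transfected Tdp1-null chicken DT40 cells were treated with library compounds minus camptothecin and grown for at least 48 hr at 37 °C, after which cellular ATP was quantified by luminescence.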
# Numbers without * were called inactive; ? = inconclusive; · = not tested or not shown; [ ] = dose if it differs, or a comment. Unless noted, calls follow the shape of the dose curve; as a rule, active = well fitted inhibition curve with a large enough effect; inconclusive = small, poorly fitted or top-dose-only effect; inactive = flat fitted curve, though single readings scatter.
SMILES,DT40 TDP1 CPT,IL1B secr inh,ClpP mod,D3 ag,D3 antag,DT40 TDP1 no CPT
O=C(c1nn2c(C(F)(F)F)cc(-c3cccs3)nc2c1Br)N1CCCc2ccccc21,9.2µM*,-14.2,-2.3%,-2.0,-7.9,8.2µM*
CN(C(=O)CCc1nnc(-c2ccc(-c3ccccc3)cc2)o1)C1CCOCC1,?,5.1,?,20.7,33.5,13µM*
CCOC(=O)N1CCN(c2c(NC3CCN(Cc4ccccc4)CC3)c(=O)c2=O)CC1,5.0%,-12.2,2.1%,-21.8,-51.1*,1.0%
NS(=O)(=O)c1ccc(NC(=O)c2nc(S(=O)(=O)Cc3ccccc3F)ncc2Cl)cc1,10µM*,·,3.9%,·,·,7.08µM*
Cc1c(Cl)cc(C(C)C)c(O)c1CN1CCOCC1,-21.0%,6.8,4.2%,6.5,-4.4,-12.5%
CC(C)C(c1nnnn1C(C)(C)C)N1CCC(Cc2ccccc2)CC1 (stereo not drawn),?,-76.4*,-0.6%,-13.0,1.1,?
COc1ccccc1C(=O)NC(=O)COC(=O)c1ccc(Br)o1,-1.3%,10.5,-16.6%,2.3,6.7,-5.2%
COc1ccc(CNC(=O)N2CCN(c3cccc(Cl)c3)CC2)cc1OC,?,-15.9,·,3.8,5.6,?
CCCCNc1ccc(C(CC(N)=O)NC(=O)c2ccccc2)cc1[N+](=O)[O-] (stereo not drawn),18.4µM*,-11.6,-0.1%,-0.3,0.0,14.6µM*
CCOC(=O)C1CCN(C(=O)CCc2c(C)nc3cc(-c4ccc(OC)cc4OC)nn3c2C)CC1,?,4.3,·,9.6,10.4,?
COCCN1CCN(C(=O)c2cnn(-c3nccc(-c4ccccc4OC)n3)c2-c2ccco2)CC1,-0.8%[9.04 µM],·,·,·,·,-10.0%
CCCCC[C@@H](C)N1C[C@@H](COCc2ccccc2)Oc2cc(N3CC[C@H](N(C)C)C3)ccc2S1(=O)=O,?,-73.1*,-11.9%,-2.3,1.0,18.4µM*
O=c1cc(CN2CCN(c3ccccc3)CC2)nc2scc(-c3ccccc3)n12,?,42.1,·,4.5,-17.0,23.1µM*
CSc1nc(N)c2ncn([C@@H]3O[C@H](COP(=O)(O)OP(=O)(O)OP(=O)(O)O)[C@@H](O)[C@H]3O)c2n1,-28.4%,·,·,·,·,-8.6%
CC(=O)Nc1ccc(C(=O)OCC(=O)N(C)C2CCCCC2)cc1,24.0%,3.1,·,3.8,3.0,-2.6%
O=C(Nc1nnc(-c2ccccc2)s1)c1cc(S(=O)(=O)N2CCOCC2)c(Cl)cc1Cl,-15.2%,2.9,-0.8%,2.6,-70.1*,-16.7%
COc1cc(-c2nnc(-c3cccs3)o2)cc(OC)c1OC,?,-26.8,?,-10.5,4.5,?
CCOC(=O)C1=C(C)N(C)C(C)=C(C(=O)OCC)C1c1ccsc1,?,-14.5,·,-1.5,-9.0,14.6µM*
COc1ccc(CNS(=O)(=O)c2ccc3c(c2)NC(=O)C(C)S3)cc1 (stereo not drawn),?,9.6,0.0%,1.0,-6.9,?
Clc1ccc(CSc2nc3ccncc3[nH]2)cc1,?,15.6,0.8%,4.0,-3.4,?
COCCn1c(CCC(=O)Nc2ccc(OC)c(OC)c2)nc2cccnc21,-3.8%,·,0.4%,1.2,·,-25.2%
O=C(Nc1ccc(Oc2cccnc2)cc1)C1CCN(Cc2cc(Cl)ccc2O)CC1,8.2µM*,-4.5,-1.6%,-4.8,-18.7,13µM*
Cc1cccc(NS(=O)(=O)c2ccc3c(c2)[C@H]2C=CC[C@H]2[C@@H](c2ccc(F)cc2)N3)c1,10.3µM*,·,-6.3%,-3.9,·,10.3µM*
CC1=CC(c2ccc(Cl)cc2)n2nc(NS(=O)(=O)c3ccc(C)cc3)nc2N1 (stereo not drawn),?,2.3,22.4µM*,-0.3,9.3,?
N#CCC1c2ccccc2CCN1C(=O)Nc1ccc(C(F)(F)F)cc1 (stereo not drawn),?,0.9,0.8%,-34.3,-93.9*,?
SMILES,DT40 TDP1 CPT,IL1B secr inh,ClpP mod,D3 ag,D3 antag,DT40 TDP1 no CPT
Cc1ccc(/C([O-])=C(/C(=S)NCc2ccccc2)[n+]2ccccc2)cc1[N+](=O)[O-],-23.5%,-23.7,·,-14.9,3.3,?
C[C@H](O)[C@@H]1C(=O)N2CCc3ccc(-c4ccccc4)cc3[C@@H]2C[C@@H]1N(C)C(=O)Nc1cc(Cl)cc(Cl)c1,-19.4%,?,-4.4%,6.0,2.8,-22.9%
CCOC(=O)C1CCCN(Cc2c(C(=O)N3CCOCC3)nc3ccccn23)C1 (stereo not drawn),1.4%,-67.7*,·,-5.1,?,-8.0%
Cc1cc(NC(c2ccc(Cl)cc2)c2ccc3cccnc3c2O)no1 (stereo not drawn),4.11µM*,89.0,-1.6%,7.1,6.1,4.61µM*
O=C(COC(=O)/C=C/c1cccc([N+](=O)[O-])c1)Nc1ccc(Cl)cn1,2.1%,3.2,-3.1%,-6.5,-18.8,9.6%
CC(C(=O)Nc1ccccc1)c1ccc(-c2ccccc2)c(F)c1 (stereo not drawn),18.4µM*,?,1.2%,5.4,-23.7,23.1µM*
O=c1[nH]ncc(N/N=C\c2cccs2)c1Cl,2.2%,-10.5,·,-3.2,-2.6,-27.6%
CC1=C2C3OC(=O)C(C)C3CCC2(C)C=C(Br)C1=O (stereo not drawn),-11.2%,-13.0,1.2%,-2.6,-6.3,20.6µM*
O=C(Cn1ccn(-c2ccc(F)c(F)c2)c(=O)c1=O)c1ccc(F)cc1,-14.1%,·,-3.1%,-7.3,·,10.2%
CC(=O)Nc1cc(C(=O)NCc2ccccc2)ccc1Sc1ccc(C)cc1,?,·,3.8%,2.4,·,?
CCc1nnc(SCC(=O)N(C)c2ccccc2)c2cc3sccc3n12,?,·,2.9%,-20.0,·,?
COc1cc(OC)c(OC)cc1/C=N/Nc1ncnc2c1[nH]c1ccccc12,-20.6%,28.0,-18.7%,2.7,34.1,?
CCOC(=O)C1=C(C)N(C)C(C)=C(C(=O)OCC)C1c1ccc(Cl)cc1,?,?,·,-7.0,-4.5,?
CC(NCc1ccc(S(N)(=O)=O)cc1)C(=O)Nc1ccc([N+](=O)[O-])cc1Cl (stereo not drawn),-12.3%,-6.7,·,-4.3,-12.0,?
O=C(Cc1cccc(NC(=O)C2CCN(C(=O)CCc3ccccc3)CC2)c1)Nc1cccc(C(=O)N2CCCC2)c1,?,-0.9,-0.6%,-0.3,10.2,16.4µM*
